Several values for one entry are separate records, joined by “and”; a condition that tells them apart may be missing. Equal values may be shown once. Inconclusive results are not listed. A call without a number means that no potency is given here. Some structures have more than one record in an assay (separate samples or runs), and their calls can disagree. Activity calls are given as the source filed them. Calls follow the shape of the full dose curve.
Molecular target: Thyrotropin receptor (Homo sapiens) (UniProt P16473)
Assay: qHTS assay to identify small molecule agonists of the thyroid stimulating hormone receptor (TSHR) signaling pathway (AID 1224843); also: nearly all actives have a fitted effect of over 45% in size
Conditions: TSHR-HEK293 cells, cAMP HTRF, agonist mode, 30 min; series mostly up to 92.4 µM
Source text: National Center for Advancing Translational Sciences [NCATS]
NIH Chemical Genomics Center [NCGC]
U.S. Environmental Protection Agency [EPA]
National Institutes of Environmental Health Sciences [NIEHS]
National Toxicology Program [NTP]
U.S. Food and Drug Administration [FDA]
TSHR is the receptor for thyrotropin (thyroid stimulating hormone or TSH), a member of the glycoprotein hormone family. TSH is released by the anterior pituitary gland and is the main regulator of thyroid gland growth and development. Upon binding circulating thyrotropin, a G-protein signal cascade activates adenylyl cyclase and […] cAMP concentration is increased. cAMP is a key second messenger involved extensively in cellular signal transduction pathways associated with the majority of G-protein coupled receptors (GPCRs). The activation of these GPCRs by neurotransmitters, lipids, nucleotides, peptides and hormones results in the activation or the inhibition of plasma membrane-bound adenylate cyclase through heterotrimeric G-proteins. A cell-based TSHR assay was used to screen the Tox21 10K library for compounds that can modulate TSHR in agonist mode.
Tox21 Assay Protocol Summary:
TSHR-Hek293 cells were dispensed at 800 cells/4uL/well in 1536-well white plates using a Multidrop dispenser. […] The plates were incubated at room temperature for 30 min. 2.5 ul/well of cAMP-d2 and 2.5ul/well of anti-cAMP-cryptate was added respectively into the assay plates using a Flying Reagent Dispenser. After 1 hr incubation at room temperature, the fluorescence intensity in the plates was measured using an Envision plate reader. Each test compound was measured at 15 concentrations and in triplicates.
Potency is read from the fitted curve at half-maximal effect.

Thyrotropin receptor (Homo sapiens), sequence (P16473 whole entry, looked up): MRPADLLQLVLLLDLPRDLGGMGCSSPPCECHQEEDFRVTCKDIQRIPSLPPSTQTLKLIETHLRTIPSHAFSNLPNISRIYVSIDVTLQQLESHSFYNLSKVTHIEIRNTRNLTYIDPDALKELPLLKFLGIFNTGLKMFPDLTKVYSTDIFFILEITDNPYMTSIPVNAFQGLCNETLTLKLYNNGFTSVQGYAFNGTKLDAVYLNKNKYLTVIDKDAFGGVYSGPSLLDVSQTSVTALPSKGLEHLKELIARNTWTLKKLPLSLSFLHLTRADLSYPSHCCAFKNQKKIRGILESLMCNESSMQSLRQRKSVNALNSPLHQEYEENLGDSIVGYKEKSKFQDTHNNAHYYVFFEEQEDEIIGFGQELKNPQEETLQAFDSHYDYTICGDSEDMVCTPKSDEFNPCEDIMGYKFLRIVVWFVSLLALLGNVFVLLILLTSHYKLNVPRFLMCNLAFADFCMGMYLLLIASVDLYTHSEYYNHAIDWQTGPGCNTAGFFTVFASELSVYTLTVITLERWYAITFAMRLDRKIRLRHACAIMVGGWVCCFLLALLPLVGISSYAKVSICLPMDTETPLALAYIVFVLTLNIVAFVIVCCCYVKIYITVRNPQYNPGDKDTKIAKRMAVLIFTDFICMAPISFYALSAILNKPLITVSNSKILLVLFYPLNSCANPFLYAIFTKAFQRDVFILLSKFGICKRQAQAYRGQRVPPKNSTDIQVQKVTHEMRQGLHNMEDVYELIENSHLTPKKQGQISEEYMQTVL

| SMILES | Potency |
| --- | --- |
| CCCOC(=O)c1cc(O)c(O)c(O)c1 | inactive |
| COc1cc(C(=S)N2CCOCC2)ccc1O | inactive |
| CNC1(C)C2CCC(C2)C1(C)C (stereo not given) | inactive |
| CCc1cc(C(C)(C)C)c(O)c(C(C)(C)C)c1 | inactive |
| Nc1cc(Cl)c(-c2cc(Cl)c(N)cc2Cl)cc1Cl | inactive |
| NCCCCCC(=O)O | inactive |
| OCC(CO)N[C@H]1C[C@](O)(CO)[C@@H](O)[C@H](O)[C@H]1O | inactive |
| CCC[C@H](N[C@@H](C)C(=O)N1[C@H](C(=O)O)C[C@@H]2CCCC[C@@H]21)C(=O)OCC | inactive |
| O=C(O)CCc1ccccc1 | inactive |
| Cc1occc(=O)c1OC(=O)C(C)C | inactive |
| CCCNC(C)C(=O)Nc1ccccc1C (stereo not given) | inactive |
| Cc1cc(C(C)(C)C)c(O)c(C(C)(C)C)c1 | inactive |
| CC(COc1ccccc1)N(CCCl)Cc1ccccc1 (stereo not given) | 30.9 µM (active) and 43.3 µM (active) and 29.8 µM (active) |
| COC(=O)/C=C/c1ccccc1 | inactive |
| COc1ccc(CCN2CCC(Nc3nc4ccccc4n3Cc3ccc(F)cc3)CC2)cc1 | inactive |
| CCn1c2ccccc2c2cc(N)ccc21 | inactive |
| Clc1ccc2c(c1)C(N1CCNCC1)=Nc1ccccc1O2 | inactive |
| C=C(C)C1CC=C(C)C(OC(C)=O)C1 (stereo not given) | inactive |
| CC(C)(C)NCC(O)c1cc(O)cc(O)c1 (stereo not given) | 596 nM (active) |
| CC(=O)Nc1ccc(C(=O)CCl)cc1 | inactive |

| SMILES | Potency |
| --- | --- |
| O=C(Oc1ccccc1)c1ccccc1O | inactive |
| C=CC(=O)OCCCCCCCC | inactive |
| C[N+]1([O-])CCOCC1 | inactive |
| CNCCC(Oc1ccc(C(F)(F)F)cc1)c1ccccc1 (stereo not given) | inactive |
| Cc1ccc(-c2cc(C(F)(F)F)nn2-c2ccc(S(N)(=O)=O)cc2)cc1 | 48.4 µM (active) and 34.4 µM (active) and inactive |
| Oc1ccc(Cl)cc1Cc1cc(Cl)ccc1O | inactive |
| CCCCOCCOC(=O)c1ccccc1C(=O)OCCOCCCC | inactive |
| CC(=O)OCCOCCOCCOC(C)=O | 6.77 µM (active) and inactive |
| Nc1ccc2cc3ccccc3cc2c1 | inactive |
| c1ccc2n[nH]nc2c1 | inactive |
| CC[C@]1(O)C[C@@H]2CN(CCc3c([nH]c4ccccc34)[C@@](C(=O)OC)(c3cc4c(cc3OC)N(C)[C@H]3[C@@](O)(C(=O)OC)[C@H](OC(C)=O)[C@]5(CC)C=CCN6CC[C@]43[C@@H]65)C2)C1 | inactive |
| NC(=Nc1ccccc1)Nc1ccccc1 | inactive |
| Cc1cccc(O)c1C | inactive |
| CC(C)(C)c1cc(C(C)(C)C)c(O)c(C(C)(C)C)c1 | inactive |
| Cc1c(O)cccc1C(=O)N[C@@H](CSc1ccccc1)[C@H](O)CN1C[C@H]2CCCC[C@H]2C[C@H]1C(=O)NC(C)(C)C | inactive |
| O=C(OCc1ccccc1)c1ccc(O)cc1 | inactive |
| CCCCC/C=C/CC1CC(=O)OC1=O (stereo not given) | inactive |
| O=C1Nc2ccccc2C1(c1ccc(O)cc1)c1ccc(O)cc1 | inactive |
| Cc1scc2c1N(C(=O)CN1CCN(C)CC1)c1ccccc1NC2=O | inactive |
| O=C(O)Cn1cnnn1 | inactive |

Source: PubChem BioAssay (Tox21)
